HTT ATP protect: qHTS Multiplex Assay to Identify Dual Action Probes in a Cell Model of Huntington: Cytoprotection (ATP); PC12 HTT-Q103 induced, cytoprotection, ATP luminescence, 40 h; Potency, µM (titrated, usually from 56.4 µM), inactives show cytoprotection (ATP increase), most hits filed as activators; 230,000 compounds, 0.14% hits; AID 1471, 2008; active = well fitted curve in the direction sought with a large enough effect; inconclusive = small, poorly fitted or top-dose-only effect, or another doubt; inactive = no such curve, though single readings can be large; an effect the other way counts as inactive or inconclusive; note: % of control where 0% means no effect; nearly all actives have a fitted effect of over 45% in size
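Huntington model: PC12 line, ecdysone-inducible HTTQ103 exon1–GFP, tebufenozide 100 nM. Test articles in a dose series. Endpoint luminescence from cellular ATP.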
LMNA splice mod: qHTS Assay for Modulators of Lamin A Splicing | HeLa LMNA splicing GFP/RFP minigene ratio, 48 h | AID 1487, 2009 | Potency, µM (series often up to 46.1 µM), for inactives: at the highest dose ratio change, negative = inhibition, usual class: inhibitors | 200,000 compounds, 0.01% hits; active = well fitted inhibition curve with a large enough effect in the signal ratio, with a control signal flat, not every such curve was filed as active; inconclusive = small, poorly fitted or top-dose-only effect, or effect the other way, or a change in a side signal; the % refers to the signal ratio; note: % is set by controls: 0 for no effect and ±100 for the full control effect
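S3 HeLa cells stably expressing lamin A-EGFP splicing minigene plus DsRed2, 600 cells/well, 48 h compound exposure at 37C. Laser-scanning cytometry; analysed as GFP (500-530 nm)/RFP (575-640 nm) total intensity ratio; 0.5% DMSO vehicle.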
JMJD2E inh: qHTS Assay for Inhibitors of Human Jumonji Domain Containing 2E (JMJD2E); JMJD2E catalytic domain, FDH-coupled NADH fluorescence (FDH is formaldehyde dehydrogenase); 230,000 compounds, 1.6% hits; AID 2147, 2009; Potency, µM (doses to about 57.1 µM), inactives show at the highest dose activity change, negative = inhibition, actives largely listed as inhibitors;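 note: 0% = wells with enzyme and -100% = buffer wells without enzyme; nearly all actives have a fitted effect of over 50% in size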
ALDH1A1 block: qHTS Assay for Inhibitors of Aldehyde Dehydrogenase 1 (ALDH1A1); Potency, µM (series often up to 75.3 µM), for the others: at the highest dose activity, negative = inhibition, usual class: inhibitors; AID 1030, 2008; 220,000 compounds, 7.3% hits; Purified ALDH1A1, NADH fluorescence, propionaldehyde substrate; Aldehyde dehydrogenase 1A1 (Homo sapiens), P00352;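 note: plate controls were no enzyme wells and a reference inhibitor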
Target sequence (P00352 whole entry, looked up): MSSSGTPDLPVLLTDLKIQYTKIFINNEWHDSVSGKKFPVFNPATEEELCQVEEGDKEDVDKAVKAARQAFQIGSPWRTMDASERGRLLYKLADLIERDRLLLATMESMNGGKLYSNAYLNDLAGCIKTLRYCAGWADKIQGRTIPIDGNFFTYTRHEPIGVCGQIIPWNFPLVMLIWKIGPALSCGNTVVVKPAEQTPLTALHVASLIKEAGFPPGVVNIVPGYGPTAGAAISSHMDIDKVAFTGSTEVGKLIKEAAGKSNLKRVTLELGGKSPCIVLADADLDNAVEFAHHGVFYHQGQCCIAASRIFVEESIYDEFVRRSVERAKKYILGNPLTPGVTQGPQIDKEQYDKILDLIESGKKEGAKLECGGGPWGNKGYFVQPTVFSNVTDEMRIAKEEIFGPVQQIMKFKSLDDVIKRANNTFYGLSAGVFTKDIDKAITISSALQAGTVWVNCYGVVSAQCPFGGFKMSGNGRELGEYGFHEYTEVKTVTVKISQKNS
HPGD inh: qHTS Assay for Inhibitors of HPGD (15-Hydroxyprostaglandin Dehydrogenase). 15-hydroxyprostaglandin dehydrogenase [NAD(+)] (Homo sapiens), P15428. purified HPGD, NADH fluorescence kinetic, PGE2 substrate. Potency, µM, inactives show top-dose activity change, negative = inhibition, actives largely listed as inhibitors. 150,000 compounds, 4.3% hits; note: % is set by controls: 0 for no effect and ±100 for the full control effect
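NADH formation kinetics: reaction with 30 uM PGE2 and 1 mM NAD+ (final), 20 nM enzyme, Tris-HCl pH 8 with Tween 20, after 15 min compound preincubation at room temperature. Fluorescence change, last versus first of five reads.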
HttQ103 aggreg: qHTS Multiplex Assay to Identify Dual Action Probes in a Cell Model of Huntington: Aggregate Formation (GFP); PC12 HttQ103-GFP aggregates, Acumen cytometry, 40 h; Potency, µM (titrated, usually from 46.1 µM), for inactives: top-dose activity change, negative = inhibition, most hits filed as inhibitors; 220,000 compounds, 1.1% hits; AID 1688, 2009; active = well fitted curve in the direction sought with a large enough effect; inconclusive = small, poorly fitted or top-dose-only effect, or another doubt; inactive = no such curve, though single readings can be large; an effect the other way counts as inactive or inconclusive; note: % is set by controls: 0 for no effect and ±100 for the full control effect; nearly all actives have a fitted effect of over 60% in size
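PC12 cells stably carrying ecdysone-inducible HTT exon 1 Q103–GFP were induced with tebufenozide (100 nM final) and treated with library compounds in titration. GFP aggregates in lysates were counted by laser scanning cytometry.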
* hit, by the source's call; u = inconclusive; x = not tested or not shown; [ ] = another dose, or the depositor's remark. This is a sample that favours compounds with a hit; in the whole collection about 9.2% have one here. Unless noted, calls come from the whole dose curve; as a rule, active = well fitted inhibition curve with a large enough effect (not every such curve was filed as active); inconclusive = small, poorly fitted or top-dose-only effect, or another doubt; inactive = no such curve, though single readings can be large or run the other way. Potency is the fitted concentration of half-maximal effect.

SMILES	HTT ATP protect	LMNA splice mod	JMJD2E inh	ALDH1A1 block	HPGD inh	HttQ103 aggreg
C[C@@H](C(=O)Nc1ccc2ccccc2c1)[C@@H]1C[C@@]1(C)[C@@H](NS(=O)(=O)c1ccccc1)c1ccccc1	13.2%	x	8.6%	-2.0%	-7.7%	x
Cc1ccc(Nc2cc(-n3cccn3)ncn2)c(C)c1	-4.5%	1.2%	15.9%	u	-4.7%	2.4%[9.22 µM]
NS(=O)(=O)c1ccc(CCNc2ncnc3sccc23)cc1	-2.3%	u	-3.2%	8.4%	-14.9%	u
COc1c(O)cc2c(c1O)[C@@H]1O[C@@H](CO)[C@@H](O)[C@@H](O)[C@@H]1OC2=O	-4.1%[40.3 µM]	u	1.4%[25.5 µM]	-6.4%[20.9 µM]	-1.4%	7.5%[20.6 µM]
CCOC(=O)C1(O)Oc2cc(OC)cc(OC)c2C(=O)C1c1ccccc1 (configuration not stated)	x	-12.5%	u	u	-18.0%	x
Cc1occc1C(=O)Nc1ccc(S(N)(=O)=O)cc1	10.3%[10 µM]	x	-8.9%	u	x	-3.6%[9.22 µM]
CC[n+]1c(/C=C2/C=C(C)CC(C)(C)C2)sc2ccc(OC)cc21	-1.2%	u	-16.8%	8.91µM*	-25.5%	u
CN(C)c1ccc(CC(=O)c2nc3ccccc3s2)cc1	-2.2%[10 µM]	1.7%	-20.1%	7.08µM*	-7.9%	-9.9%
Cc1c(C(=O)c2no[n+]([O-])c2C(=O)c2cnn(C)c2C)cnn1C	-152.8%	u	0.4%	0.891µM*	-16.5%	u
CCOC(=O)N1CCN(C(=O)c2ccc3c(=O)n(Cc4ccc(Cl)cc4)c(=S)[nH]c3c2)CC1	6.0%[0.074 µM]	u	4.3%	10µM*	-22.0%	u
O=C1Nc2ccccc2C1=Nc1cccc2ncccc12	-14.2%[10 µM]	x	x	4.3%[13.5 µM]	-8.3%	x
COc1ccc(-c2cc(=O)c3ccc(F)cc3[nH]2)cc1	-23.3%[96.6 µM]	x	x	u	-10.2%	x
CCCN1CCCc2cc(CN)ccc21	-16.2%[10 µM]	u	u	u	x	12.6µM*
CCOC(=O)CSc1nc2sc(C)c(C)c2c(=O)[nH]1	-2.6%	14.0%	-2.0%	-5.8%	3.55µM*	7.7%
CSc1nc2nc3c(cc2c(=O)n1-c1ccccc1C)COC(C)(C)C3	25.1%[10 µM]	x	-17.3%	x	x	25.2%[9.22 µM]
COc1ccc(OC)c(-n2c(SCC(N)=O)nnc2-c2c[nH]c3ccccc23)c1	-9.5%	4.4%	-7.3%	3.9%	-16.0%	4.7%
COc1ccc(NC(=O)c2[nH]ncc2[N+](=O)[O-])cc1	-30.9%	-18.7%[46 µM]	-14.4%	15µM*	x	-1.4%
O=C(CN1CCOCC1)NCc1ccccc1	-13.4%	-4.9%	-2.7%	-6.2%	-11.1%	0.316µM*
COc1ccc(-c2nnn(CC(=O)Nc3sc4c(c3C#N)CCCC4)n2)cc1	-11.3%	8.3%	-0.9%	10µM*	-17.9%	12.3%
C=C1SC(=Nc2ccccc2Cl)N(C(=O)c2sc3ccccc3c2Cl)C1(C)C	6.5%[10 µM]	x	21.8%	23.8µM*	x	6.3%[9.22 µM]
COc1ccc2[nH]cc(CCNc3ncncc3-c3ccc(N(C)C)cc3)c2c1	-10.4%	-12.2%	u	u	u	x
COc1cccc(C2=CC(c3ccc(OC)c(OC)c3)NC(=S)N2)c1 (configuration not stated)	8.6%[10 µM]	x	u	14.1µM*	x	-4.4%[9.22 µM]
O=C(O)c1nnsc1COCc1ccccc1	-2.3%[10 µM]	x	x	-9.8%[13.5 µM]	-11.9%	x
CC(C)N=C1NN=C(c2ccc(F)cc2)CS1	-68.4%	x	-14.0%	u	x	-30.6%
O=C(CSc1ncn[nH]1)Nc1nnc(-c2ccccc2)s1	-29.6%	u	-8.7%	28.2µM*	-25.5%	7.7%

Screens as filed in PubChem.
